BAZ2B inh: BAZ2B (human) inhibition; AID 504333; Potency, µM (highest dose often 114 µM), for the others: at the highest dose activity change, negative = inhibition, hits mostly inhibitors; AlphaScreen BAZ2B-H3K14Ac peptide displacement; 360,000 tested, 4.4% active; also: potency is read from the fitted curve at half-maximal effect; % is scaled to controls: 0 for no effect and ±100 for the full control effect; nearly all actives have a fitted effect of over 60% in size
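AlphaScreen luminescence quantifies BAZ2B engagement of H3K14Ac peptide; the protein and biotinylated peptide are both at 50 nM final, buffer PBS pH 7.4 with 0.01% Tween-20, all steps at room temperature.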
KDM4E inh: inhibitors of human JMJD2E histone demethylase | B2RXH2 | JMJD2E catalytic domain, FDH-coupled NADH fluorescence (FDH is formaldehyde dehydrogenase) | Potency, µM (doses to about 57.1 µM), without a hit: at the highest dose activity change, negative = inhibition, most hits filed as inhibitors | 230,000 tested, 1.6% active; active = well fitted inhibition curve with a large enough effect, not every such curve was filed as active; inconclusive = small, poorly fitted or top-dose-only effect, or another doubt; inactive = no such curve, though single readings can be large or run the other way;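 also: potency is read from the fitted curve at half-maximal effect; 0% = wells with enzyme and -100% = buffer wells without enzyme; nearly all actives have a fitted effect of over 50% in size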
Target sequence (B2RXH2 1-337 limits assumed): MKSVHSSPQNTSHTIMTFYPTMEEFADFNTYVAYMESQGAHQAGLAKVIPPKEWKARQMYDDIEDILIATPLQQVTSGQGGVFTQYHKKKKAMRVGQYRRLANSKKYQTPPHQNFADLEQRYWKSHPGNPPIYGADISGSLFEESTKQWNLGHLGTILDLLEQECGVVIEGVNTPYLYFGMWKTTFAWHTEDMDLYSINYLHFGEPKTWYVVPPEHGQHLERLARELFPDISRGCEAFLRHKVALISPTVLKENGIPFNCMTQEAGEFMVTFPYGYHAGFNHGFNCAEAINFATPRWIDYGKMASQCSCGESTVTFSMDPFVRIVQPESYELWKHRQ
PI5P4Ka inh: PI5P4K alpha (human) kinase inhibition; P48426; PI5P4Kalpha enzyme, ADP-Glo luminescence, 60 min; hits give low values; max response, %; 330,000 tested, 1.2% active; AID 652105; active = max response of -50% or lower; inconclusive = between -30% and -50%; inactive = -30% or higher; also: value at the top dose of about 77 µM; % is scaled to controls: 0 for no effect and ±100 for the full control effect
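Luminescence from ADP-Glo served as readout of PI5P4Kalpha activity in a qHTS format. Reaction: enzyme, substrate, compound, ATP at 5 microM final, 60 min at RT.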
HP1b binding inh: inhibitors of HP1-beta chromodomain binding to methylated histone tails | AlphaScreen HP1-beta / biotin-H3K9me3 peptide binding | 390,000 tested, 0.56% active | Potency, µM (highest dose often 114 µM), for inactives: top-dose activity change, negative = inhibition, usual class: inhibitors | P83916; also: potency is read from the fitted curve at half-maximal effect; nearly all actives have a fitted effect of over 70% in size
Target sequence (P83916 whole entry, looked up): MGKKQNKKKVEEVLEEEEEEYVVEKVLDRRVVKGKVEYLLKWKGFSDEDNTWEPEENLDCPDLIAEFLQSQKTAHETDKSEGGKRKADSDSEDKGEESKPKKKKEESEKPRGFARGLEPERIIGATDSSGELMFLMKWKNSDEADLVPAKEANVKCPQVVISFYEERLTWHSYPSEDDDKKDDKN
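Compound inhibition of the preformed complex between 50 nM HP1-beta and 50 nM biotinylated H3K9me3 peptide was read by AlphaScreen. Buffer was PBS pH 7.4 with 0.01% Tween-20. Incubations ran 30 min at room temperature, with 10 ug/mL donor/acceptor beads.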
JMJD2A Tudor inh: blocks the human JMJD2A Tudor domain | AlphaScreen JMJD2A-Tudor / H3K4me3 peptide binding | Potency, µM (series often up to 114 µM), inactives show at the highest dose activity change, negative = inhibition, most hits filed as inhibitors | AID 504339 | O75164 | 390,000 tested, 4.4% active; also: potency is read from the fitted curve at half-maximal effect; % is scaled to controls: 0 for no effect and ±100 for the full control effect; nearly all actives have a fitted effect of over 50% in size
L3MBTL1 inh: inhibitors of human L3MBTL1 | 230,000 tested, 0.66% active | Q9Y468 | Potency, µM (doses to about 57.1 µM), for inactives: at the top dose activity, negative = inhibition, most hits filed as inhibitors | AlphaScreen L3MBTL1–H3K9me1 peptide binding | AID 485360; also: potency is read from the fitted curve at half-maximal effect; % is scaled to controls: 0 for no effect and ±100 for the full control effect; nearly all actives have a fitted effect of over 60% in size
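L3MBTL1 (50 nM) pre-complexed 30 min with biotinylated H3(1-15)K9me1 peptide (75 nM), then compounds added for 30 min at room temperature; AlphaScreen streptavidin donor/nickel chelate acceptor beads (10 ug/mL final) read after 30 min dark incubation.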
Active calls of the source: *; ? = inconclusive; / = no result given; ! = not confirmed by another sample; [ ] = dose if it differs, or a comment. An excerpt weighted towards active compounds, which were near 5.7% of everything screened. Unless noted, calls follow the shape of the dose curve; as a rule, active = well fitted inhibition curve with a large enough effect; inconclusive = small, poorly fitted or top-dose-only effect; inactive = no such curve, though single readings can be large or run the other way.

SMILES	BAZ2B inh	KDM4E inh	PI5P4Ka inh	HP1b binding inh	JMJD2A Tudor inh	L3MBTL1 inh
COc1ccc(S(=O)(=O)Cc2ccc(C(=O)N3CCN(Cc4ccccc4)CC3)o2)cc1	-5.8%	-9.3%	6.6	21.3%	-31.0%	-4.8%
Cc1cccc(Cc2cnc(N3C(=N)SC(C)C3=O)s2)c1 (centres undefined)	-4.6%	10.4%	-6.2	-5.9%	-25.3%	/
CCCN(CCO)CCCc1ccccc1	?	?	-7.1	?	2.82µM*	/
O=C(COc1cc(Cl)c(Cl)cc1Cl)Nc1ccncc1	9.4%	6.3%	0.2	-10.0%	89.1µM*	-5.3%
COC(=O)CCC(=O)OC1(C)C(=O)C2=CN(Cc3ccccc3)C(c3ccc(OC)cc3)=CC2=C(Br)C1=O (centres undefined)	/	-5.3%[11.4 µM]	?	?	?	/
COc1ccc(-c2nnc3n2N=C(c2ccccc2OC)CS3)c(OC)c1	/	/	/	/	-18.6%	/
Nc1c(Cl)ncnc1Nc1ccc(C(=O)O)cc1	/	/	-4.8	28.5%	12.6µM*	/
O=C1C[C@@H](c2ccccc2Cl)N1S(=O)(=O)c1ccccc1[N+](=O)[O-]	/	/	/	26.4%	-15.2%	/
CC[C@]1(C(=O)OC)[C@H]2C(=O)N(Cc3ccccc3)C(=O)[C@H]2[C@H]2CN=C(SCc3ccc(C)cc3)N21	/	/	6.6	29.3%	-26.0%	3.7%
C=CCN1C(=O)/C(=C/c2ccc(OC(C)=O)c(OCC)c2[N+](=O)[O-])SC1=S	11.2µM*	-2.6%	?	15.8µM*	25.1µM*	39.8µM*
COc1ccc(N=C(N)SCc2ccccn2)cc1	?	2.4%	-6.5	?	50.1µM*	10.9%
COc1cc(NC(=O)Nc2cccc(-c3noc(C)n3)c2)cc(OC)c1OC	-10.4%	/	/	20.0%[57 µM]	-32.6%	/
Cn1c(NCc2cccc(Cl)c2)nc2ccccc21	1.5%	/	/	22.0%	-21.5%	/
O=C(CC1CC2CCC1C2)Nc1nc(-c2ccccn2)cs1 (centres undefined)	44.7µM*	-40.6%	-19.4	8.3%	-22.8%	/
COc1cc(OC)c(C(=O)CCC(=O)O)cc1OC	10.3%	0.1%	-6.2	30.3%	-2.1%	-0.3%
COC(=O)C1=C(C)N(CC(C)C)C(=O)/C1=C\c1cccs1	50.1µM*	-3.7%	21.4	15.8µM*	44.7µM*	/
CCN(CC)c1ccc(N=Cc2c(C)[nH]c3ccccc23)cc1	12.6µM*	0.794µM*	6.8	31.6µM*	35.5µM*	?
CC(=O)c1cccc(NC(=O)CCn2nc(C)c(S(=O)(=O)N3CCCCC3)c2C)c1	?	/	/	50.7%	1.3%	/
COC(=O)c1c(-c2ccc(S(C)(=O)=O)cc2)sc2ccc(OC)cc12	/	/	-1.9	10.9%	44.7µM*	1.5%
O=C(NC1CCCC1)c1ccc2nc(-c3ccco3)c(-c3ccco3)nc2c1	?	-2.9%	-62.9*	79.4µM*	28.2µM*	-27.2%
CC(C)CCNC(=O)c1cc(Sc2ccc(F)cc2F)nc2ccccc12	0.5%	/	/	3.4%	-19.9%	/
CCn1c(O)c(/C=C2\C=Nc3ccccc32)sc1=Nc1ccccc1	-30.8%[57.1 µM]	6.5%	/	1.2%	-23.9%	-20.6%
O=c1[nH]nc(-c2cc(-c3ccccc3)nc3ccccc23)o1	/	/	4.2	/	/	/
COc1ccc(OCC(=O)NC(=O)c2ccccc2OC)c([N+](=O)[O-])c1	-36.7%	/	-1.1	-1.6%	-24.8%	-2.8%
Cc1ccc2occ(-c3cc(-c4ccccc4)nc4c3COc3ccccc3-4)c(=O)c2c1	-19.8%	/	/	30.4%	-7.5%	/
SMILES	BAZ2B inh	KDM4E inh	PI5P4Ka inh	HP1b binding inh	JMJD2A Tudor inh	L3MBTL1 inh
S=c1[nH]nc(-c2cccnc2)n1/N=C/c1ccc(Br)s1	-36.2%	-21.6%	6.3	55.6%	5.62µM*	-4.8%
C/C(=C\c1ccccc1)CN1CCC(C(=O)N2CCCCC2)CC1	?	?	-0.7	?	7.94µM*	6.3%
O=C(/C=C/c1ccco1)NC(=S)Nc1ccccc1N1CCOCC1	?	-2.7%	/	-24.1%	?	-12.2%
N[C@H](C(=O)O)[C@H](O)C(=O)O	/	12.6µM*!	/	/	/	/
CC1Sc2ccc(S(=O)(=O)CCC(=O)NCc3ccccc3)cc2NC1=O (centres undefined)	-18.1%[57.1 µM]	/	-11.0	?	79.4µM*	/
Clc1cc(Br)ccc1OCCn1ccnc1	22.4µM*	?	/	?	3.16µM*	-9.1%
O=C(CCc1c[nH]c2ccccc12)OCc1ccc(Br)cc1	-6.4%	/	21.8	20.9%	-22.1%	/
COc1ccc(NC(=O)c2ccc(CN3CCN(c4ccccc4)CC3)cc2)cc1OC	-1.9%	-27.7%	-0.5	13.3%	-20.1%	-8.3%
COc1ccc(N2CCN(Cc3nc(N)nc(Nc4ccccc4OC)n3)CC2)cc1	28.2µM*	-13.7%	0.1	-15.4%	56.2µM*	?
O=C(NNc1c2ccccc2nc2ccccc12)c1cccc(O)c1	35.5µM*	?	-1.0	?	44.7µM*	-28.0%
Cc1cccc(N2CCN(c3ccc(C(=O)O)cc3NC(=O)c3cccc(Cl)c3)CC2C)c1 (centres undefined)	?	/	/	-17.5%	56.2µM*	/
Cc1cccc(/C=C/C(=O)c2ccc(NC3=NCCCS3)cc2)c1	?	-7.7%	-5.8	-16.4%	44.7µM*	-0.7%
CCc1ccc(N=c2c([N+](=O)[O-])nn(-c3ccccc3)n2O)cc1	31.6µM*	-9.7%	/	?	44.7µM*	/
S=c1[nH]nc(-c2ccc(Cl)cc2)n1/N=C/c1cccs1	-9.7%	4.4%	0.0	19.4%	-18.5%	0.9%
O=C(CSc1ccc2nnc(-c3cccc(F)c3)n2n1)NCC1CCCO1 (centres undefined)	-4.0%	?	/	?	31.6µM*	1.9%
CCC(CC)C(=O)Nc1cccc(-c2nc3cccnc3s2)c1C	-33.3%	/	/	-4.0%	-28.6%	/
COc1cc(CO)ccc1OCc1nnnn1-c1ccc(C)cc1	-0.9%	12.2%	-29.4	-3.9%	-20.6%	-1.7%
CC1(C)CCC(=NNC(N)=S)CC1	/	/	3.6	?	0.708µM*	/
Cc1ccc(Cl)cc1NC(=O)N1CCC2(CC1)Oc1ccccc1C(=O)N2Cc1ccccc1F	0.1%	/	/	58.7%	-3.3%	/
CCN(CCCNC(=O)CSc1cc(=O)n(C)c2ccccc12)c1ccccc1	/	/	/	10.6%	?	/
CC1CCCN(C(c2ccccc2)c2sc3ncnn3c2O)C1 (centres undefined)	0.9%	-1.4%	-2.5	35.9%	-2.8%	8.1%
COc1ccc(OC)c(NC(=O)c2cc3c(s2)-c2ccccc2SC3)c1	6.9%	/	/	23.8%	-5.7%	/
Nc1c(C(=O)NC2CC2)sc2nc3c(c(-c4ccco4)c12)CC/C3=C/c1ccco1	0.3%	?	-96.2*	14.1µM*	7.08µM*	0.891µM*

Screening data (PubChem BioAssay)
